# Reference: the supplement of paper PMC11219838
# System: Meloidogyne hapla J2
# Test: proportion of mobile M. hapla J2 relative to DMSO control (fraction of DMSO control); higher = more viable, less nematicidal, active = 0.7 or less
# Conditions: 60 µM; 5 days; temperature: 20 °C
# Method in brief: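 Sealed 96-well plates, each well holding around 25 M. hapla J2 in distilled water with compound pinned to 60 µM final (0.6% v/v DMSO), were shaken at 200 rpm for 5 days at 20 °C. Then 2 µL of 1 M NaOH was added to each well. Microscope-scored mobility was normalised to the mean of DMSO-only wells from the same plate. Eight such wells were on each plate, and the two biological replicates were averaged.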
row,SMILES,proportion of mobile M. hapla J2
1,Cc1cc(OCc2nc(-c3ccncc3)no2)cc(C)c1Cl,0.78 (inactive)
2,Cc1ccc(-c2noc(COc3ccc(Cl)cc3C)n2)cc1,0.996 (inactive)
3,COc1cccc(OCc2nc(-c3cccc(C)c3)no2)c1,0.866 (inactive)
4,Cc1ncc2c(c1-c1noc(-c3ccccc3)n1)CCC2,0.921 (inactive)
5,Cc1ccc(-c2nc(-c3cccc(C)c3)no2)cc1,0.87 (inactive)
6,Cc1ccc(OCc2nc(-c3ccccc3)no2)cc1C,1.1 (inactive)
7,Cc1ccc(-c2noc(-c3ccc4c(c3)OCCO4)n2)cc1,1 (inactive)
8,Cc1ccc(-c2noc(-c3ccco3)n2)s1,1.11 (inactive)
9,Fc1ccc(CSc2nnc(-c3ccccn3)o2)cc1,0.846 (inactive)
10,O=C(CSc1nnc(-c2cccc(Br)c2)o1)Nc1ccccn1,0.951 (inactive)
11,COc1nc(C)ccc1-c1noc(-c2ccc(C)cc2)n1,0.926 (inactive)
12,COc1ccc(C(=O)CSc2nnc(-c3cccc(Br)c3)o2)cc1,1.04 (inactive)
13,O=C(CSc1nnc(-c2ccncc2)o1)Nc1cc(C(F)(F)F)ccc1Cl,0.841 (inactive)
14,Cc1cccc(C)c1NC(=O)CSc1nnc(-c2ccncc2)o1,0.908 (inactive)
15,Cc1ccc(OCc2nc(-c3ccc(F)cc3)no2)cc1C,1.03 (inactive)
16,CCOc1ccccc1-c1nnc(SCc2ccccc2)o1,0.891 (inactive)
17,Brc1ccc(-c2nc(-c3ccc4c(c3)OCO4)no2)cc1,1.03 (inactive)
18,COc1ccc(C)cc1NC(=O)CSc1nnc(-c2ccc(Br)cc2)o1,0.938 (inactive)
19,Cc1ccc(-c2noc(-c3ccc(Br)cc3)n2)cc1,1.05 (inactive)

row,SMILES,proportion of mobile M. hapla J2
1,Cc1ccc(-c2noc(-c3ccccc3C)n2)cc1,1.04 (inactive)
2,Clc1cccc(-c2nc(-c3ccccc3Cl)no2)c1,0.991 (inactive)
3,Brc1cccc(-c2nc(-c3ccncc3)no2)c1,0.991 (inactive)
4,Clc1ccc(OCc2nc(-c3ccncc3)no2)cc1,0.749 (inactive)
5,Cc1cc(Br)ccc1OCc1nc(-c2cccnc2)no1,1.05 (inactive)
6,CCCCCOC(=O)CSc1nnc(-c2ccc(Cl)cc2Cl)o1,0.737 (inactive)
7,Fc1cccc(-c2nc(-c3cccnc3)no2)c1,1.08 (inactive)
8,Cc1ccoc1-c1nnc(-c2ccco2)o1,0.949 (inactive)
9,Cc1ccc(CSc2nnc(-c3ccco3)o2)cc1,0.628 (active)
10,Cc1ccc(-c2noc(-c3ccc(Br)o3)n2)s1,0.965 (inactive)
11,COc1ccc(OCc2nc(-c3ccccc3)no2)cc1,0.891 (inactive)
12,Cc1cc(OC(C)c2nc(-c3cccnc3)no2)ccc1Cl (stereo unspecified),0.862 (inactive)
13,CCn1cc(C(=O)CSc2nnc(-c3ccccc3)o2)c2ccccc21,0.987 (inactive)
14,COc1ccccc1OCc1nc(-c2cccc(C)c2)no1,0.871 (inactive)
15,Clc1ccc(OCc2nc(-c3cccnc3)no2)c(Cl)c1,0.998 (inactive)
16,Brc1ccc(OCc2nc(-c3ccncc3)no2)cc1,0.995 (inactive)
17,O=C(Nc1cccc(-c2noc(COc3ccccc3)n2)c1)c1cccs1,0.847 (inactive)
18,Cc1ccc(-c2noc(COc3ccccc3C)n2)cc1,1.01 (inactive)
19,CCn1c(SCc2nc(-c3cccs3)no2)nnc1-c1ccco1,0.813 (inactive)

# System: Caenorhabditis elegans dauer (daf-2(e1370))
# Test: proportion of mobile C. elegans dauer larvae relative to DMSO control (fraction of DMSO control); higher = more viable, less nematicidal, active = 0.63 or less; extreme values may be limits of the assay
# Conditions: 60 µM; 5 days; temperature: 20 °C
# Method in brief: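 Compound was added by pinning to 60 µM final, giving 0.6% v/v DMSO, in 96-well plates containing about 20 C. elegans dauers per well in liquid NGM. These dauers came from synchronized larvae held on MYOB plates with E. coli OP50 for 48 h at 25 °C. Plates were sealed and shaken at 200 rpm at 20 °C for 5 days. Under a dissection microscope, the proportion of mobile worms was scored relative to DMSO wells, and two biological replicates were averaged.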
row,SMILES,proportion of mobile C. elegans dauer larvae
1,Cc1cc(OCc2nc(-c3ccncc3)no2)cc(C)c1Cl,1 (inactive)
2,Cc1ccc(-c2noc(COc3ccc(Cl)cc3C)n2)cc1,1 (inactive)
3,COc1cccc(OCc2nc(-c3cccc(C)c3)no2)c1,1 (inactive)
4,Cc1ncc2c(c1-c1noc(-c3ccccc3)n1)CCC2,0.929 (inactive)
5,Cc1ccc(-c2nc(-c3cccc(C)c3)no2)cc1,1 (inactive)
6,Cc1ccc(OCc2nc(-c3ccccc3)no2)cc1C,1 (inactive)
7,Cc1ccc(-c2noc(-c3ccc4c(c3)OCCO4)n2)cc1,0.615 (active)
8,Cc1ccc(-c2noc(-c3ccco3)n2)s1,0.812 (inactive)
9,Fc1ccc(CSc2nnc(-c3ccccn3)o2)cc1,1 (inactive)
10,O=C(CSc1nnc(-c2cccc(Br)c2)o1)Nc1ccccn1,1 (inactive)
11,COc1nc(C)ccc1-c1noc(-c2ccc(C)cc2)n1,1 (inactive)
12,COc1ccc(C(=O)CSc2nnc(-c3cccc(Br)c3)o2)cc1,1 (inactive)
13,O=C(CSc1nnc(-c2ccncc2)o1)Nc1cc(C(F)(F)F)ccc1Cl,1 (inactive)
14,Cc1cccc(C)c1NC(=O)CSc1nnc(-c2ccncc2)o1,1 (inactive)
15,Cc1ccc(OCc2nc(-c3ccc(F)cc3)no2)cc1C,1 (inactive)
16,CCOc1ccccc1-c1nnc(SCc2ccccc2)o1,1 (inactive)
17,Brc1ccc(-c2nc(-c3ccc4c(c3)OCO4)no2)cc1,1 (inactive)
18,COc1ccc(C)cc1NC(=O)CSc1nnc(-c2ccc(Br)cc2)o1,1 (inactive)
19,Cc1ccc(-c2noc(-c3ccc(Br)cc3)n2)cc1,1 (inactive)

row,SMILES,proportion of mobile C. elegans dauer larvae
1,Cc1ccc(-c2noc(-c3ccccc3C)n2)cc1,0.562 (active)
2,Clc1cccc(-c2nc(-c3ccccc3Cl)no2)c1,1 (inactive)
3,Brc1cccc(-c2nc(-c3ccncc3)no2)c1,1 (inactive)
4,Clc1ccc(OCc2nc(-c3ccncc3)no2)cc1,0.645 (inactive)
5,Cc1cc(Br)ccc1OCc1nc(-c2cccnc2)no1,1 (inactive)
6,CCCCCOC(=O)CSc1nnc(-c2ccc(Cl)cc2Cl)o1,1 (inactive)
7,Fc1cccc(-c2nc(-c3cccnc3)no2)c1,1 (inactive)
8,Cc1ccoc1-c1nnc(-c2ccco2)o1,1 (inactive)
9,Cc1ccc(CSc2nnc(-c3ccco3)o2)cc1,0.167 (active)
10,Cc1ccc(-c2noc(-c3ccc(Br)o3)n2)s1,1 (inactive)
11,COc1ccc(OCc2nc(-c3ccccc3)no2)cc1,1 (inactive)
12,Cc1cc(OC(C)c2nc(-c3cccnc3)no2)ccc1Cl (stereo unspecified),1 (inactive)
13,CCn1cc(C(=O)CSc2nnc(-c3ccccc3)o2)c2ccccc21,1 (inactive)
14,COc1ccccc1OCc1nc(-c2cccc(C)c2)no1,1 (inactive)
15,Clc1ccc(OCc2nc(-c3cccnc3)no2)c(Cl)c1,1 (inactive)
16,Brc1ccc(OCc2nc(-c3ccncc3)no2)cc1,1 (inactive)
17,O=C(Nc1cccc(-c2noc(COc3ccccc3)n2)c1)c1cccs1,1 (inactive)
18,Cc1ccc(-c2noc(COc3ccccc3C)n2)cc1,1 (inactive)
19,CCn1c(SCc2nc(-c3cccs3)no2)nnc1-c1ccco1,1 (inactive)
